Laboratory results: PubChem BioAssay (NCATS)
Results filed as inconclusive are left out. Activity calls are given as the source filed them. The call rests on the fitted dose curve; in most records, active means well fitted inhibition curve with a large enough effect; inconclusive means small, poorly fitted or top-dose-only effect; inactive means flat fitted curve, though single readings scatter.

What follows are molecules tested against Luciferin 4-monooxygenase (Photinus pyralis) (UniProt P08659) (assay: Biochemical firefly luciferase enzyme assay for NPC (AID 624030;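 further: 0% = DMSO and -100% = full luciferase inhibition by PTC124 control; nearly all actives have a fitted effect of over 70% in size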)). Conditions: purified P. pyralis luciferase, luminescence, 5 min; series mostly up to 58.6 µM; activity change, negative = inhibition: at the top concentration.
Chain of Luciferin 4-monooxygenase (Photinus pyralis) (P08659 whole entry, looked up): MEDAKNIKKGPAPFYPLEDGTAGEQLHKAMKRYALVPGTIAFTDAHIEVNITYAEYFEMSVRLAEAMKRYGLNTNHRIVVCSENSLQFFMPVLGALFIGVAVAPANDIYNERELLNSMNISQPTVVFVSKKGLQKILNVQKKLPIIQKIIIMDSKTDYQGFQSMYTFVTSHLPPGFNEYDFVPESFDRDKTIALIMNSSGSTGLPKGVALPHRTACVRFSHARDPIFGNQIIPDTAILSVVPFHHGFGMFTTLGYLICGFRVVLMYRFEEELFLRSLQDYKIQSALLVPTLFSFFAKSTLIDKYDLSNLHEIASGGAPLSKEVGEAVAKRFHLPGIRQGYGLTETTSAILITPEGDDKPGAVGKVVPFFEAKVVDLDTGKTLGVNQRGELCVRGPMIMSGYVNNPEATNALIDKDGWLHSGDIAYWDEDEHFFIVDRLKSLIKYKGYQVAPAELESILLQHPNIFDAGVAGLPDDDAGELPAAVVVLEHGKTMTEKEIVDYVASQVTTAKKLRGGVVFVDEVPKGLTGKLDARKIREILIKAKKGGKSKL
Excerpt: Charcot-Marie-Tooth-Association [CMTA] National Center for Advancing Translational Sciences [NCATS] Charcot-Marie-Tooth (CMT) disease was first characterized by Jean-Martin Charcot and Pierre Marie in France and, independently, by Howard Henry Tooth in England in 1886. CMT is one of the most common inherited neurological diseases, affecting approximately 1 in 2,500 Americans. […] The most prevalent type of CMT is known as CMT1A and caused by a duplication of the PMP22 gene which leads to over-expression of this protein. PMP22 is a glycosylated intrinsic membrane protein accounting for 2-5% of the myelin protein content, and its over-expression results in demyelination and subsequently axonal loss. A pair of cellular transcription-based assays was developed in the S16 rat Schwann cell lines (Hai, M., et al., 2002) stably transfected with orthogonal reporters - firefly luciferase (Fluc) and beta-lactamase (beta-Lac) - whose expression is driven by an intronic regulatory element of the PMP22 gene (Jones, E.A., et al., 2011) to recapitulate endogenous expression of PMP22. A comprehensive library of approved drugs, the NCGC Pharmaceutical Collection (Huang, R., et al., 2011), was screened in the cross-validating platform of the orthogonal reporter assays to identify drug modulators inhibitory towards PMP22 expression. A set of counter-screens was devised to address non-specific activity of the library. An ATP-dependent CellTiter-Glo assay (developed by Promega Corp) was utilized to control cell viability. In addition, biochemical Fluc enzyme assay was performed to assess direct inhibition of the Fluc enzymatic activity. References Hai, M., Muja, N., DeVries, G.H., Quarles, R.H. and Patel, P.I. Comparative analysis of Schwann cell lines as model systems for myelin gene transcription studies. J Neurosci Res, 2002. 69(4): pp 497-508 Huang, R., Southall, N., Wang, Y., Yasgar A., Shinn P., Jadhav, A. , Nguyen, D.-T. and Austin, C.P., The NCGC pharmaceutical collection: a comprehensive resource of clinically approved drugs enabling repurposing and chemical genomics. Sci Transl Med, 2011. 3(80): p. 80ps16.
Compounds were transferred to the plates in 23nl, and one microliter/well luciferase enzyme-buffer solution (10 nM P. pyralis luciferase and 50 mM Tris Acetate final concentrations) was dispensed yielding a final reaction volume of […]. Luciferase luminescence was measured by a ViewLux plate reader within 5 minutes of enzyme-buffer addition. The % activity was determined by normalizing to the average readings of PTC124 (a positive control) relative to DMSO (0% Activity). The concentration-effect curves were then classified based on curve quality (r2), response magnitude and degree of measured activity.

Compound | activity change, negative = inhibition | Potency
CN(C)CCOc1ccc(/C(=C(/CCCl)c2ccccc2)c2ccccc2)cc1 | 1.01% (inactive) | 
Oc1cccc(O)c1O | -13.2% (inactive) | 
Nc1ncnc2c1ncn2[C@H]1CC[C@@H](CO)O1 | -0.127% (inactive) | 
O=C(O)CC/C=C\CC[C@@H]1[C@@H](N2CCCCC2)[C@@H](O)C[C@@H]1OCc1ccc(-c2ccccc2)cc1 | -2.81% (inactive) | 
CC(C)CCC[C@@H](C)[C@H]1CC[C@H]2[C@@H]3CC=C4C[C@@H](O)CC[C@]4(C)[C@H]3CC[C@]12C | 1.57% (inactive) | 
CC(C)CCCC(C)NC(C)C (stereo not given) | 1.49% (inactive) | 
O=[n+]1ccn([O-])c2ccccc21 | -0.654% (inactive) | 
CC(=O)[C@H]1CC[C@H]2[C@@H]3C=CC4=CC(=O)CC[C@@]4(C)[C@H]3CC[C@]12C | -0.22% [at 24.9 µM] (inactive) | 
C[C@H](N)C(=O)N[C@@H](C)P(=O)(O)O | 3.5% (inactive) | 
CC1=CCC2CC1C2(C)C (stereo not given) | 1.5% (inactive) | 
CC1CC(OC(=O)C(O)c2ccccc2)CC(C)(C)C1 (stereo not given) | -5.22% (inactive) | 
NC(=S)NS(=O)(=O)c1ccc(N)cc1 | -0.197% (inactive) | 
N#Cc1ccc2c(c1)N(CCCN1CCC(O)CC1)c1ccccc1S2 | 8.85% (inactive) | 
O=C(O)Cc1nn(Cc2ccc(Br)cc2F)c(=O)c2ccccc12 | -5.39% (inactive) | 
COc1cc(S(C)=O)ccc1-c1nc2ncccc2[nH]1 (stereo not given) | 1.11% (inactive) | 
CCC(=O)c1ccc2c(c1)N(CCCN1CCN(CCO)CC1)c1ccccc1S2 | 8.34% (inactive) | 
COc1ccc(C(=O)CCC(=O)O)c2ccccc12 | -7.13% (inactive) | 
O=C1N=C2SCCN2C(=O)C1Cc1ccc(Cl)cc1 (stereo not given) | -4.28% (inactive) | 
Cc1ncc(C[n+]2csc(CCOP(=O)(O)O)c2C)c(N)n1 | 1.01% (inactive) | 
CCOC(=O)C1=C(COCCN)NC(C)=C(C(=O)OC)C1c1ccccc1Cl (stereo not given) |  | inactive

Compound | activity change, negative = inhibition | Potency
Cc1cc2nc3c(=O)[nH]c(=O)nc-3n(C[C@H](O)[C@H](O)[C@H](O)COP(=O)(O)OP(=O)(O)OC[C@H]3O[C@@H](n4cnc5c(N)ncnc54)[C@H](O)[C@@H]3O)c2cc1C | -9.81% (inactive) | 
CCC(C)[C@@H](N)C(=O)O (stereo not given in full) | 1.09% (inactive) | 
CC12CCC(C[N+](C)(CCC[N+](C)(C)C)C1)C2(C)C (stereo not given) | -0.826% (inactive) | 
NCCO/C=C/[C@H](N)C(=O)O | 0.05% (inactive) | 
CCCCCCCCCCCCCCCCCC[N+](C)(C)CCC[Si](OC)(OC)OC | -4.73% (inactive) | 
COC(=O)C(CN)c1c[nH]c2ccc(OC)cc12 (stereo not given) | 6.54% (inactive) | 
CCCC(=O)O | -0.408% (inactive) | 
CCCCCCOC(=O)c1cccnc1 | -19.5% (inactive) | 
S=C1SCN(Cc2ccccc2)CN1Cc1ccccc1 | -1.72% (inactive) | 
O=C(CCCCCCCCCCCCC1CCCC1)Nc1ccc(S(=O)(=O)c2ccc(NC(=O)CCCCCCCCCCCCC3CCCC3)cc2)cc1 | 0.757% (inactive) | 
CCN(CC)CCC(=O)N1c2ccccc2Sc2ccc(C(F)(F)F)cc21 | 4.04% (inactive) | 
C[C@H]1O[C@@H](O[C@H]2[C@@H](O)C[C@H](O[C@H]3[C@@H](O)C[C@H](O[C@H]4CC[C@@]5(C)[C@H](CC[C@@H]6[C@@H]5C[C@@H](O)[C@]5(C)[C@@H](C7=CC(=O)OC7)CC[C@]65O)C4)O[C@@H]3C)O[C@@H]2C)C[C@H](O)[C@@H]1O | 0.878% (inactive) | 
CC/C=C\C/C=C\C/C=C\C/C=C\C/C=C\C/C=C\CCC(=O)O | -7.13% (inactive) | 
CC[C@H]1OC(=O)[C@H](C)[C@@H](O[C@H]2C[C@@](C)(OC)[C@@H](O)[C@H](C)O2)C(C)[C@@H](O[C@@H]2O[C@H](C)C[C@H](N(C)C)[C@@H]2O)[C@](C)(OC)C[C@@H](C)C(=O)[C@H](C)[C@@H](O)[C@]1(C)O (stereo not given in full) | 3.08% (inactive) | 
CCCOC(=O)c1ccccc1O | -2.39% (inactive) | 
CC/C=C\C/C=C\C/C=C\CCCCCCCC(=O)O | -11.4% (inactive) | 
O=C(O)CCC/C=C\C[C@@H]1[C@@H](/C=C/[C@@H](O)COc2cccc(C(F)(F)F)c2)[C@H](O)C[C@@H]1O | -6.04% (inactive) | 
CC(C)(C)CC(C)(C)c1ccc(OCCO)cc1 | 0.0617% (inactive) | 
CN1CCCC(CN2c3ccccc3Sc3ccccc32)C1 (stereo not given) | 12.6% (inactive) | 
NC(N)=O | 1.47% (inactive) | 
